Most compounds without a hit are left out; they make up all but 4% or so of the library.
MazEF act: MazEF (E. coli) toxin RNase activation | FAM/BHQ RNA-DNA oligo cleavage fluorescence, 5 h | activation, % at 20 µM | P0AE70 | 350,000 tested, 0.32% active; in the data active means activation above about 50%
CCHFV vOTU inh: blocks the CCHF virus ovarian tumor domain protease. 370,000 tested, 0.55% active. inhibition, % at 11.5 µM. CCHFV vOTU protease, Pep-AMC fluorescence; further: 0% = vehicle wells with enzyme and 100% = no enzyme wells
GDH-TPI counter: counter-screen for M. tuberculosis FBA inhibitors: GDH-TPI coupled enzymes. GDH-TPI coupled enzyme counterscreen, NADH absorbance. inhibition, % at 4.8 µM. AID 588335. 360,000 tested, 1.2% active;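 further: 0% = DMSO wells and 100% = wells lacking the enzyme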
FBA Mtb inh: Mtb fructose-bisphosphate aldolase inhibition. purified M. tuberculosis FBA, fluorescence read-out. 360,000 tested, 2.3% active. inhibition, % at 1 µM. AID 588726. P9WQA3; in the data active means inhibition above about 27%;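 further: 0% = vehicle and 100% = reference inhibitor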
Target sequence (P9WQA3 whole entry, looked up): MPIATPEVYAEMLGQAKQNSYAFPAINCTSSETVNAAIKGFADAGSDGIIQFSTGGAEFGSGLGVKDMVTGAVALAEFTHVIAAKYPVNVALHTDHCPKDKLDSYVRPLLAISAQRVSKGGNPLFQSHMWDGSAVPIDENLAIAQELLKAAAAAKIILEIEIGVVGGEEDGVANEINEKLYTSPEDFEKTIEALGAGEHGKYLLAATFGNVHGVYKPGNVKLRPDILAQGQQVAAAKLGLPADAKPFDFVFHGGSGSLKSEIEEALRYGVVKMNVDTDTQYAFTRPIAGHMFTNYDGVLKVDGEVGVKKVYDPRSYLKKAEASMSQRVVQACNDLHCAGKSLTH
Mtb betalactam: beta-lactam sensitization of Mtb H37Rv; M. tuberculosis H37Rv growth with meropenem, percent inhibition; inhibition, % at 25 µM; 330,000 tested, 0.27% active; AID 434955; call rule not given here;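 further: growth measured after seven days incubation then overnight dye step; 0% = bacteria only wells and 100% = bacteria with antibiotic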
The depositor's hits bear a star; . = no result shown; + = active, no number. Unless noted, no stated cut-off is given here; in the data, active means inhibition above about 30%; inactive means the rest.

SMILES	MazEF act	CCHFV vOTU inh	GDH-TPI counter	FBA Mtb inh	Mtb betalactam
Cc1cc(C(=O)N/N=C/c2ccc([N+](=O)[O-])cc2)c2ccccc2n1	15.0	3.2	51.0*	-4.6	-3.0
Cn1c(NC(=O)c2ccccc2NC(=O)C(C)(C)C)nc2ccccc21	-9.1	1.7	33.8*	7.8	86.8
CN(C)S(=O)(=O)c1cccc(NC(=O)c2c[nH]c3ccccc23)c1	6.7	-11.8	-2.3	77.8*	-3.8
CNc1nc(Nc2ccc(C(=O)OC)cc2)c2sccc2n1	.	.	24.8	3.6	.
CCOC(CNC(=O)c1cc2c(=O)n(CC)c3ccccc3c2s1)OCC	-1.8	-19.1	19.3	18.2	-3.0
CCOC(=O)C(C)Sc1nc(N2CCOCC2)c2c(c1C#N)CC(C)(C)OC2 (centres undefined)	-3.2	0.1	1.5	2.4	-13.1
COc1cccc(N=c2oc3cc(O)ccc3cc2C(=O)NCC2CCCO2)c1 (centres undefined)	-8.7	-180.2	-0.9	+	5.0
Cc1cccc(-n2c3nc(=O)[nH]c(=O)c-3cc3cc([N+](=O)[O-])ccc32)c1	2.1	21.4	22.6	-4.8	-5.2
CC(C)(C)N(NC(=O)Nc1cccc(F)c1)C(=O)c1ccccc1Cl	.	5.0	.	.	.
N#CC1C(=O)Nc2cccnc21 (centres undefined)	3.0	-1.6	9.1	+	.
Cc1[nH][nH]c(=O)c1C(c1c(C)[nH][nH]c1=O)c1cn(Cc2ccc(F)cc2)c2ccccc12	-4.0	.	22.2	-7.4	11.4
COc1cc(CCC(=O)OCC(=O)Nc2ccc(F)c(F)c2)cc(OC)c1OC	1.4	12.6	-1.5	1.5	4.3
CCOC(=O)C1=NN(c2ccccc2)C2C(=O)N(c3ccccc3OC)C(=O)C12 (centres undefined)	-1.3	-8.7	37.9*	2.8	-4.7
COc1ccc(/C=N\N=C2/SC(CC(=O)O)C(=O)N2c2ccc(O)cc2)cc1OC (centres undefined)	3.7	9.3	43.5*	-0.4	3.6
CCOC(=O)c1cc2c(=O)n3ccccc3nc2n(C(C)C)c1=NC(=O)c1ccncc1	9.0	-229.3	8.7	122.5*	24.2
Cc1ccc(S(=O)(=O)N(C)C)cc1NC(=S)NC12CC3CC(CC(C3)C1)C2	0.2	3.9	1.5	+	.
O=[N+]([O-])c1cccc(C2=Nn3c(nnc3-c3ccccc3)SC2)c1	.	1.3	.	.	.
Oc1cc2c(cc1O)[C@H]1c3ccc(O)c(O)c3OC[C@@]1(O)C2	231.3*	-8.5	-2.7	-1.1	0.0
CC(C)(C)c1ccc(S(=O)(=O)N2CCCC(C(=O)NCc3cccs3)C2)cc1 (centres undefined)	.	5.0	.	.	.
c1ccc(-c2nc3nc4ccccc4nc3n2Cc2ccco2)cc1	-10.3	8.0	25.7	2.7	-2.7
CN1c2ccccc2C(O)=C(C(=S)Nc2ccc(F)c(Cl)c2)S1(=O)=O	9.3	16.7	30.8*	9.9	1.8
COCCCNC1=C(Cl)C(=O)c2ccccc2C1=O	0.7	12.3	6.2	-1.3	4.0
COC(=O)[C@]12C[C@H](CC(=O)NCc3ccccc3)C(=O)N(Cc3cccc4ccccc34)C1=C[C@H](COCc1ccccc1)O[C@@H]2C	.	7.1	.	.	.
CCN(C(=O)[C@@H](C)[C@@H](O)c1ccc(Cl)cc1)c1ccccc1	.	15.1	.	.	.
COc1ccc(OC)c(S(=O)(=O)Nc2cccc3ccccc23)c1	0.3	-7.5	-2.3	1.9	2.7
SMILES	MazEF act	CCHFV vOTU inh	GDH-TPI counter	FBA Mtb inh	Mtb betalactam
COc1ccc2c(=O)c3ccccc3oc2c1	11.1	0.9	11.8	5.6	-2.0
CCCCOc1ccc(N=Cc2cccs2)cc1	-5.9	-18.3	16.5	-1.7	99.1
Cc1[nH]c2ccccc2c1/C=N/NC(=O)CNC(=O)c1ccc2c(c1)OCCO2	-2.4	17.7	31.7*	3.6	2.9
O=C(NCc1ccccn1)c1cc2c(ccc3ccccc32)oc1=O	-13.5	-234.1	16.9	172.4*	-4.8
NC(=O)C(C(=O)/C=C/c1ccc(Cl)cc1)=C1SCCS1	2.5	3.1	44.2*	3.2	25.8
CC1(C)Cc2ccccc2-c2nc(NCCCO)[nH]c(=O)c21	5.2	-156.0	11.4	199.8*	-2.9
O=C(NNC(=O)C1CCCCC1)c1ccc(Br)cc1	5.9	8.0	7.8	1.6	-0.7
CCCOC(=O)c1ccc(-c2ccc(C=O)o2)cc1	5.2	14.8	36.2*	5.5	-8.3

Assay outcomes as filed in PubChem BioAssay.
